According to PubChem BioAssay (NCI):
This is part of a sample that, as a whole, favours compounds with a hit. Of some 79,000 tested, about 15% had one in any assay. Activity calls are given as the source filed them. Rule as the data show it: active = growth inhibition above about 70%; inactive = the rest.

Legend:
[1] = NCI Yeast Anticancer Drug Screen. Data for the wt1 strain (AID 149);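 also: 0% = growth of vehicle-treated wt1 cultures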; details: S. cerevisiae wt1 strain (SPY 50644) growth inhibition, stronger effect = higher value
Summary of the method: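 Growth inhibition read against vehicle controls after compound exposure of the wt1 yeast strain.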

[2] = NCI Yeast Anticancer Drug Screen. Data for the rad50EPP+ strain (AID 151);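 also: 0% = growth of vehicle-treated control cultures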; details: S. cerevisiae rad50 mutant strain, stronger effect = higher value
Summary of the method: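 Measured: growth inhibition of rad50EPP+ yeast. Reference: vehicle-treated controls. Screen uses strains with defined genetic alterations in DNA damage repair or cell cycle control.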

[3] = NCI Yeast Anticancer Drug Screen. Data for the mgt1 strain (AID 153); details: S. cerevisiae mgt1 mutant growth inhibition, stronger effect = higher value
Summary of the method: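 Compounds were applied to mgt1 mutant yeast, and growth was then compared against vehicle-treated control cultures to give percent inhibition.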

[4] = NCI Yeast Anticancer Drug Screen. Data for the rad50 strain (AID 155);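 also: 0% = growth of vehicle-only cultures of the same strain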; details: S. cerevisiae rad50 strain growth inhibition, stronger effect = higher value
Summary of the method: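 Readout: growth inhibition relative to vehicle-treated cultures. Compound exposure was carried out in a genetically defined yeast strain deficient in DNA damage repair.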

[5] = NCI Yeast Anticancer Drug Screen. Data for the mec2-1 strain (AID 157); details: S. cerevisiae mec2-1 strain, stronger effect = higher value
Summary of the method: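 Compounds were applied to mec2-1 yeast cells. Their growth was then compared with that of vehicle-treated cultures to give growth inhibition.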

[6] = NCI Yeast Anticancer Drug Screen. Data for the rad14 strain (AID 159);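 also: 0% = growth of vehicle-treated control cultures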; details: S. cerevisiae rad14 strain growth inhibition, stronger effect = higher value
Summary of the method: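 Growth inhibition vs vehicle controls; genetically altered yeast strain (DNA damage repair defect) treated with test compounds.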

[7] = NCI Yeast Anticancer Drug Screen. Data for the sgs1 mgt1 strain (AID 161);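 also: 0% = growth of cultures given vehicle only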; details: S. cerevisiae sgs1 mgt1 strain, stronger effect = higher value
Summary of the method: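 This yeast growth screen uses a strain with defined DNA-repair lesions; compound-treated growth is compared with vehicle-treated growth.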

[8] = NCI Yeast Anticancer Drug Screen. Data for the CLN2oe strain (AID 163);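 also: 0% = growth of vehicle-only control cultures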; details: S. cerevisiae CLN2oe strain, stronger effect = higher value
Summary of the method: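 Cells of an engineered yeast line with disturbed cell-cycle regulation are treated with compound. Inhibition of growth is then calculated relative to the vehicle-treated reference.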

[9] = NCI Yeast Anticancer Drug Screen. Data for the cln2 rad14 strain (AID 165);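 also: 0% = growth equal to vehicle treated cultures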; details: S. cerevisiae cln2 rad14 strain, stronger effect = higher value
Summary of the method: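 Strain: cln2 rad14 yeast, altered in cell cycle control and DNA damage repair. Read-out: growth inhibition vs vehicle.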

[10] = NCI Yeast Anticancer Drug Screen. Data for the bub3 strain (AID 167); details: S. cerevisiae bub3 mutant strain, stronger effect = higher value
Summary of the method: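 Readout: yeast growth inhibition, expressed relative to vehicle-only wells. The test organism is a mutant strain from a panel with lesions in DNA repair or checkpoint genes.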

[11] = NCI Yeast Anticancer Drug Screen. Data for the wt2 strain (AID 169);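 also: 0% = growth of vehicle-treated yeast cultures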; details: S. cerevisiae wt2 strain growth inhibition, stronger effect = higher value
Summary of the method: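 Growth of compound-treated yeast is measured and expressed as inhibition relative to vehicle-only controls.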

[12] = NCI Yeast Anticancer Drug Screen. Data for the mlh1 strain (AID 171);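 also: 0% = growth of vehicle-treated control cultures of the same strain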; details: S. cerevisiae mlh1 strain growth inhibition, stronger effect = higher value
Summary of the method: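 Test agents were incubated with yeast bearing a defined DNA damage repair or cell cycle control alteration; values are growth inhibition normalised to vehicle-treated cultures.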

[13] = NCI Yeast Anticancer Drug Screen. Data for the sgs1 strain (AID 173);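 also: 0% = growth of vehicle-only control cultures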; details: S. cerevisiae sgs1 mutant, stronger effect = higher value
Summary of the method: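 Strain with an altered DNA repair or cell cycle pathway exposed to compound. Growth then measured. Value = inhibition versus vehicle control.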

[14] = NCI Yeast Anticancer Drug Screen. Data for the mlh1 rad18 strain (AID 175); details: S. cerevisiae mlh1 rad18 strain growth inhibition, stronger effect = higher value
Summary of the method: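 A repair-deficient yeast strain is exposed to test compound, and growth is scored relative to vehicle-treated controls.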

[15] = NCI Yeast Anticancer Drug Screen. Data for the rad18 strain (AID 177); details: S. cerevisiae rad18 mutant growth inhibition, stronger effect = higher value
Summary of the method: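 DNA-repair-defective yeast; compound treatment; growth inhibition scored against vehicle.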

[16] = at 5.0 µM (retest, dose inferred, filed as 0.5)
[17] = at 50.0 µM (retest, dose inferred, filed as 5.0)

Measured: growth inhibition

CCOc1nc(OCC)nc(-c2cccn2-c2ccccc2)n1
inactive: [1]; at 1.2 µM -19% | [1]; at 3.7 µM -22% | [1]; at 11.0 µM -13% | [1]; at 33.0 µM -11% | [2]; at 1.2 µM 1% | [2]; at 3.7 µM 5% | [2]; at 11.0 µM 23% | [2]; at 33.0 µM 12% | [2]; at 100.0 µM 40% | [3]; at 1.2 µM 1% | [3]; at 3.7 µM 8% | [3]; at 11.0 µM 6% | [3]; at 33.0 µM 25% | [4]; at 1.2 µM 7% | [4]; at 3.7 µM 40% | [4]; at 11.0 µM 35% | [4]; at 33.0 µM 26% | [5]; at 1.2 µM -4% | [5]; at 3.7 µM 9% | [5]; at 11.0 µM -6% | [5]; at 33.0 µM 12% | [5]; at 50.0 µM 59.7% | [6]; at 1.2 µM -11% | [6]; at 3.7 µM -8% | [6]; at 11.0 µM -1% | [6]; at 33.0 µM 13% | [7]; [16] -13% | [8]; at 1.2 µM -2% | [8]; at 3.7 µM 0% | [8]; at 11.0 µM 11% | [8]; at 33.0 µM 6% | [9]; [16] 55% | [10]; at 1.2 µM 19% | [10]; at 3.7 µM 36% | [10]; [16] 14% | [10]; at 11.0 µM 32% | [10]; at 33.0 µM 43% | [11]; at 1.2 µM -3% | [11]; at 3.7 µM 8% | [11]; at 11.0 µM 1% | [11]; at 33.0 µM 38% | [12]; at 1.2 µM -25% | [12]; at 3.7 µM -6% | [12]; at 11.0 µM -12% | [12]; at 33.0 µM 2% | [13]; at 1.2 µM 16% | [13]; at 3.7 µM 15% | [13]; at 11.0 µM 14% | [13]; at 33.0 µM 43% | [15]; at 1.2 µM -4% | [15]; at 3.7 µM 15% | [15]; at 11.0 µM 19% | [15]; at 33.0 µM 19%
active: [1]; at 100.0 µM 94% | [3]; at 100.0 µM 96% | [4]; [16] 85% | [4]; [17] 100% | [4]; at 50.0 µM 70.3% | [4]; at 100.0 µM 92% | [5]; [16] 93% | [5]; [17] 100% | [5]; at 100.0 µM 93% | [6]; at 100.0 µM 90% | [7]; [17] 74% | [8]; at 100.0 µM 91% | [9]; [17] 83% | [10]; [17] 87% | [10]; at 100.0 µM 94% | [11]; at 100.0 µM 95% | [12]; at 100.0 µM 89% | [13]; at 100.0 µM 95% | [14]; [16] 86% | [14]; [17] 100% | [14]; at 50.0 µM 80.2% | [15]; at 100.0 µM 93%
